The results in this text go back to PubChem BioAssay (NCI).

About 79,000 compounds went through this panel and 15% of them were active in at least one assay; those are over-represented in the sample as a whole. Calls of active or inactive are those of the source. No stated cut-off is given here; in the data, active means growth inhibition above about 70%; inactive means the rest.

The nature of the assay: NCI Yeast Anticancer Drug Screen. Data for the rad50 strain (AID 155).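 Further: 0% = growth of vehicle-only cultures of the same strain.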 Particulars: S. cerevisiae rad50 strain growth inhibition; at 50.0 µM; active compounds read high. Summed up:
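DNA repair mutant yeast, compound exposure, growth read-out; inhibition is taken relative to vehicle.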
For the molecule `CCOC(OCC)c1ccccc1.[C-]#[O+].[C-]#[O+].[C-]#[O+].[Cr]`, the growth inhibition is 25.1% (inactive). As to `CCN1/C(=C/C=C2\CCC(/C=C/c3sc4ccc(Cl)cc4[n+]3CC)=C2N(c2ccccc2)c2ccccc2)Sc2ccc(Cl)cc21`, the growth inhibition is 14.4% (inactive). For the molecule `Cc1nc2cccc(F)c2c(=O)n1-c1nnc(C(F)(F)F)s1`, the growth inhibition is 16.9% (inactive). For `CCC[As](=O)(O)c1ccc(Cl)cc1` the value was 88.5% (active); for `[N-]=[N+]=NC(=O)Nc1ccccc1F`, -6.4% (inactive); for `O=C(Nc1ccccc1)N(C1=NCC(CI)S1)c1ccc(F)cc1F` (configuration not stated), 18.3% (inactive). Then `CC(=O)C(C)(C)C`, with 0% (inactive); and `CC(SC(C)C(=O)N/N=C/c1ccc(N(CCCl)CCCl)cc1)C(=O)N/N=C\c1ccc(N(CCCl)CCCl)cc1` (configuration not stated), with -0.45% (inactive); and `CC12CC/C(=C3/C=CC(=O)S3)C=C1CCC1C2CCC2(C)C(O)CCC12` (configuration not stated), with 23.9% (inactive). In the case of `N#Cc1ccc(C(Cl)(Cl)Cl)cc1`, the growth inhibition was 1.5% (inactive). As for `CC(C)(C)C1COP(=O)(C(C)(C)C)OC1` (configuration not stated), the growth inhibition was -12.6% (inactive). On to `CCCCCCCC(=O)[O-].N.N.N.N.N.[Co+3].[O-][Cl+3]([O-])([O-])[O-]`, for which the growth inhibition was -16.1% (inactive).

For the molecule `CC/C=C/C1(C)C(=O)NC(=S)NC1=O`, the growth inhibition is 5.15% (inactive).

`Clc1ccc(NC2=NCCS2)cc1Cl`: the growth inhibition was -9% (inactive). For `NC(CP(=O)(O)O)C(=O)O` (configuration not stated) the value was 0.4% (inactive); for `CCC(=O)C(CC(C)[N+](C)(C)C)(c1ccccc1)c1ccccc1` (configuration not stated), -3.05% (inactive). Take `CC(=[N-])CC(C)=O.CC(=[N-])CC(C)=O.[Cu+2]`: the growth inhibition is 14.9% (inactive).
